This passage reports Potency results from PubChem BioAssay (Tox21).

A short description of assay [1]: Nuclear factor erythroid 2-related factor 2/antioxidant responsive element (Nrf2/ARE) small molecule agonists: qHTS cell viability counter screen in human keratinocytes (AID 1919968; active means well fitted curve in the direction sought with a large enough effect in the repeat runs; an effect the other way counts as inactive or inconclusive; further: nearly all actives have a fitted effect of over 55% in size). In short, it runs like this:
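Cells of the KeratinoSens line were plated at 1,500 per well and left for 5 h before compound transfer from DMSO stocks. After a 23 h incubation (37 C, 5% CO2), CellTiter-Fluor was added. Signal was taken as fluorescence intensity 1 h later.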

The nature of assay [2]: Nuclear factor erythroid 2-related factor 2/antioxidant responsive element (Nrf2/ARE) small molecule agonists: luciferase reporter gene qHTS assay in human keratinocytes (AID 1919969). Further: nearly all actives have a fitted effect of over 35% in size. Further: potency means the concentration at half of the fitted maximal effect.
Assay [3] deals with Gonadotropin-releasing hormone receptor (Homo sapiens) (UniProt P30968). Kind of assay: Human gonadotropin-releasing hormone receptor (GnRHR) small molecule agonists, calcium flux assay in GnRHR-HEK293 cells (AID 1920063). Further: nearly all actives have a fitted effect of over 35% in size. In short, it runs like this:
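Compounds dissolved in DMSO are pin-transferred onto dye-loaded GnRHR-HEK293 cells, which were seeded 18 h before at 37 C/5% CO2. Calcium signal is read as fluorescence intensity at 1 s intervals for 3 min.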

The target of assay [4] is KiSS-1 receptor (Homo sapiens) (UniProt Q969F8). Kind of assay: Human kisspeptin (KISS1R) small molecule agonists, calcium flux assay in KISS1R-HEK293 cells (AID 1920064; active means well fitted curve in the direction sought with a large enough effect in the repeat runs; an effect the other way counts as inactive or inconclusive). The method in brief:
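Cell line: HEK293, stable human KISS1R. Dye loading 1 h at 37 C after 18 h culture. Read: kinetic fluorescence, 480/540 nm, 3 min at 1 s intervals.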

Assay [5] in a line: G protein-coupled receptor (GPCR) small molecule agonists, calcium flux assay: HEK293 wild type cell line counter screen (AID 1920065). In short, it runs like this: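 Tox21 10K compounds, 15 concentrations each in triplicate, pin-transferred in DMSO onto dye-loaded cells; kinetic read at 480/540 nm for 3 min, 1 s intervals.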
Assay [6] can be described thus: p53 small molecule agonists, cell-based qHTS assay with human liver microsomes: qHTS cell viability counter screen (AID 1963579). Further: nearly all actives have a fitted effect of over 45% in size. In short, it runs like this: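 Metabolically activated exposure: compounds, human liver microsomes and NADPH (0.5 mg/mL final apiece) were added to p53RE-bla cells seeded 5 h earlier, left 16 h at 37 C, and then assessed for viability by CellTiter-Glo luminescence.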

Assay [7] can be described thus: p53 small molecule agonists, cell-based qHTS assay with rat liver microsomes: qHTS cell viability counter screen (AID 1963580). Further: nearly all actives have a fitted effect of over 45% in size. In short, it runs like this:
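Rat liver microsome (0.5 mg/mL final) and NADPH (0.5 mg/mL final) co-incubation with compounds for 16 h at 37 C on HCT-116 p53RE-bla cells; cytotoxicity taken from intracellular ATP luminescence.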

A short description of assay [8]: p53 small molecule agonists, cell-based qHTS assay: qHTS cell viability counter screen (AID 1963581). Further: nearly all actives have a fitted effect of over 45% in size. In short, it runs like this:
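ATP content measured by luminescence in HCT-116 p53RE-bla cells treated 16 h at 37 C, same wells as the reporter screen.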

Assay [9] concerns the target 5-hydroxytryptamine receptor 2A (Homo sapiens) (UniProt P28223). Kind of assay: 5-hydroxytryptamine receptor 2A (HTR2A) small molecule antagonists, cell-based qHTS assay (AID 1963586). Further: nearly all actives have a fitted effect of over 45% in size. In short, it runs like this:
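CHO cells stably expressing human HTR2A were plated for 18 h at 37 C, then loaded with calcium dye for 1 h. Compounds were preincubated 5 min at room temperature before DOI (4 nM solution) was added. Kinetic fluorescence was read for 3 min.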

For assay [10] the target is unchanged. Kind of assay: 5-hydroxytryptamine receptor 2A (HTR2A) small molecule agonists, cell-based qHTS assay (AID 1963587). Further: nearly all actives have a fitted effect of over 30% in size. In short, it runs like this:
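Kinetic calcium-flux fluorescence (2 min, 1 sec intervals) after compound addition in agonist mode. HTR2A-CHO cells were cultured 18 h, then dye-loaded 1 h at 37 C.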

Assay [11] addresses Muscarinic acetylcholine receptor M1 (Homo sapiens) (UniProt P11229). Nature of the assay: Cholinergic receptor muscarinic 1 (CHRM1) small molecule agonists, cell-based qHTS assay (AID 1963589). Further: nearly all actives have a fitted effect of over 35% in size. The method in brief: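 Homogeneous fluorescence calcium flux, agonist mode. Human M1-expressing CHO cells; compound dosed at 15 concentrations, three independent runs; signal sampled every 1 sec.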

Assay [12] in a line: cAMP Responsive Elements (CRE) small molecule agonists, cell-based qHTS assay (AID 1963590). The method in brief: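 HEK 293T cells stably bearing CRE-bla were plated at 2,000 cells per well and rested 18 h. Compounds, positive controls or DMSO were added for 3 h at 37 C. LiveBLAzer B/G substrate was then loaded for 2 h at room temperature.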
The target of assay [13] is D(2) dopamine receptor (Homo sapiens) (UniProt P14416). Kind of assay: Dopamine D2 receptor (DRD2) small molecule agonists, cell-based qHTS assay (AID 1963594). Further: nearly all actives have a fitted effect of over 35% in size. In short, it runs like this:
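cAMP accumulation in DRD2-HEK293 cells measured by HTRF after 1 h detection; compounds added 10 min before NKH477 (200nM […]) forskolin-analogue stimulation, 30 min at room temperature, with Ro20-1724 present at 0.1 mM final.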

Assay [14] shares this target. Nature of the assay: Dopamine D2 receptor (DRD2) small molecule antagonists, cell-based qHTS assay (AID 1963595; active means well fitted inhibition curve with a large enough effect in the signal ratio in the repeat runs, with a control signal flat; the % refers to the signal ratio). The method in brief:
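Antagonist mode in DRD2-HEK293 cells: after compound addition with 0.1 mM Ro20-1724, cells received quinpirole (12 nM) and NKH477 (200 nM) for 30 min at room temperature; HTRF cAMP read after 1 h detection.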

Assay [15] has as its target Muscarinic acetylcholine receptor M1 (Homo sapiens) (UniProt P11229). Nature of the assay: Cholinergic receptor muscarinic 1 (CHRM1) small molecule antagonists, cell-based qHTS assay (AID 1963588). Further: nearly all actives have a fitted effect of over 40% in size. The method in brief: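 Compounds were tested at 15 concentrations in three independent runs. Dye-loaded CHRM1-CHO cells were exposed 5 min at room temperature before stimulation by acetylcholine added at 50nM. Intracellular calcium was read kinetically on FDSS for 3 min.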

Assay [16] in a line: cAMP Responsive Elements (CRE) small molecule antagonists, cell-based qHTS assay (AID 1963591; active means well fitted inhibition curve with a large enough effect in the signal ratio in the repeat runs, not every such curve was filed as active; the % refers to the signal ratio). The method in brief: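 First, CRE-bla HEK293T cells settled 18 h at 37 C. Next, compound and 0.25 uM final NKH477 were applied for 3 h. Last, LiveBLAzer B/G substrate was loaded for 2 h at room temperature.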
The target in assay [17] is Beta-2 adrenergic receptor (Homo sapiens) (UniProt P07550). Kind of assay: Adrenergic beta2 receptor (ADRB2) small molecule agonists, cell-based qHTS assay (AID 1963593).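 Further: CHO cells stably overexpressing human ADRB2.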 In short, it runs like this: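 CHO cells stably over-expressing ADRB2 were plated overnight at 37C, then dosed with compounds plus a stimulation mix containing 100uM IBMX and 25uM Ro-20-1724 for 0.5hr at room temperature. cAMP was measured by HTRF competition, 1hr.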

Assay [18] shares this target. Kind of assay: Adrenergic beta2 receptor (ADRB2) small molecule antagonists, cell-based qHTS assay (AID 1963592). Further: series mostly up to about 92 µM; nearly all actives have a fitted effect of over 50% in size. The method in brief: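 Assay format: CHO-ADRB2 cells, 18-20hr seeding at 37C/5% CO2, then compound plus 1nM isoproterenol agonist mix for 0.5hr RT. Homogeneous time-resolved fluorescence cAMP detection after 1hr, expressed as 665/615 nm ratio.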

Unmarked numbers belong to inactive results. Records with an inconclusive call do not appear. Activity calls are given as the source filed them. Unless noted, the call rests on the fitted dose curve.

Sequence of KiSS-1 receptor (Homo sapiens) (Q969F8 whole entry, looked up): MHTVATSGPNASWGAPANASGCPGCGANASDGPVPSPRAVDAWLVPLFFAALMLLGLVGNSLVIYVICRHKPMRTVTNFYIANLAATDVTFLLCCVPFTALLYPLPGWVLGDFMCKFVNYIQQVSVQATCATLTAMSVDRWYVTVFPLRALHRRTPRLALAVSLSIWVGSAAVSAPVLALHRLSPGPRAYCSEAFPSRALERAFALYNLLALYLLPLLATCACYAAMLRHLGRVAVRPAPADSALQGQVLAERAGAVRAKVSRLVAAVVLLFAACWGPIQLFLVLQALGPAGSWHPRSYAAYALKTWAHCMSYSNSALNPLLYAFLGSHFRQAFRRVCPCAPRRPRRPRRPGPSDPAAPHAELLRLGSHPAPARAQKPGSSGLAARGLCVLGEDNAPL
Sequence of 5-hydroxytryptamine receptor 2A (Homo sapiens) (P28223 whole entry, looked up): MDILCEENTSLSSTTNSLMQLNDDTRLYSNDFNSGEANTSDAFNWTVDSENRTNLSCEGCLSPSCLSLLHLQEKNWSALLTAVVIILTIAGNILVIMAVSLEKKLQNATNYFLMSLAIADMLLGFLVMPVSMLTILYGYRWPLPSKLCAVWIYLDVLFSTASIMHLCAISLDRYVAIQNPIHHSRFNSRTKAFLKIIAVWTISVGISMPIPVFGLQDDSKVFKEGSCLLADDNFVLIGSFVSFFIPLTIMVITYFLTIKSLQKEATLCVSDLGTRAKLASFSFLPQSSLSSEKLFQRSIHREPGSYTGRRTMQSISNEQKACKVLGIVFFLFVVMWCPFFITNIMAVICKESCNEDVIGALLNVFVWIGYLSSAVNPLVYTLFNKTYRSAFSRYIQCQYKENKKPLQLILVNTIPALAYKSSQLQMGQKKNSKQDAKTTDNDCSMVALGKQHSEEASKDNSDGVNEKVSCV
Sequence of Gonadotropin-releasing hormone receptor (Homo sapiens) (P30968 whole entry, looked up): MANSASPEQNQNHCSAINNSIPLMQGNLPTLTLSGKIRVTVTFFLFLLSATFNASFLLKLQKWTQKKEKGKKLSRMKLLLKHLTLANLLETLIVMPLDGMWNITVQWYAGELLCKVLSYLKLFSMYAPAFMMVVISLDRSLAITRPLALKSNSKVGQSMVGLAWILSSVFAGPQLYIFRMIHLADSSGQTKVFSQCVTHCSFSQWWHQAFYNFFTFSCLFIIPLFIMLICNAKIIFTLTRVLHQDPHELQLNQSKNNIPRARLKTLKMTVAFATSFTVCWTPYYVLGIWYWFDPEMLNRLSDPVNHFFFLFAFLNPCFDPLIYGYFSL
Sequence of D(2) dopamine receptor (Homo sapiens) (P14416 whole entry, looked up): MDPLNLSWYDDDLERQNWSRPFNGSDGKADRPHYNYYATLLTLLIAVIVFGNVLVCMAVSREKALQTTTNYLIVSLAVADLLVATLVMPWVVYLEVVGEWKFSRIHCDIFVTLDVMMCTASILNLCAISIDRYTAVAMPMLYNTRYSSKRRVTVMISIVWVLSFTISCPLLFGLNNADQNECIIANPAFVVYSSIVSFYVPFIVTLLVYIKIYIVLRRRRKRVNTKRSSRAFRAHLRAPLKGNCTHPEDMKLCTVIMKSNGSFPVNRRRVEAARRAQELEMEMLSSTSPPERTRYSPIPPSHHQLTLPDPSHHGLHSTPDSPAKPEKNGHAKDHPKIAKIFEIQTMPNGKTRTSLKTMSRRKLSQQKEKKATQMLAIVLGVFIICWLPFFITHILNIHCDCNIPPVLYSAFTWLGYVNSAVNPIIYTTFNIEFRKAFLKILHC
Sequence of Muscarinic acetylcholine receptor M1 (Homo sapiens) (P11229 whole entry, looked up): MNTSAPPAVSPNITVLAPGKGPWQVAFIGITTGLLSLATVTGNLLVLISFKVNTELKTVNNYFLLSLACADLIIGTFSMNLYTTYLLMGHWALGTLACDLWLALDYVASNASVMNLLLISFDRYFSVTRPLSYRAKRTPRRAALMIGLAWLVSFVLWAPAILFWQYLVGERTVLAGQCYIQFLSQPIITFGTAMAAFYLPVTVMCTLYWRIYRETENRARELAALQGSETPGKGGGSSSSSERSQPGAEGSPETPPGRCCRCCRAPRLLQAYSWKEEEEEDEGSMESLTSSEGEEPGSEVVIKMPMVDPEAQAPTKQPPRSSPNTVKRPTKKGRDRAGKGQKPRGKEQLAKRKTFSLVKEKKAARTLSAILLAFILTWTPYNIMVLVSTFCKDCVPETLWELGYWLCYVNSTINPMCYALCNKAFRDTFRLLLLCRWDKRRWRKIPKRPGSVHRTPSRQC
Sequence of Beta-2 adrenergic receptor (Homo sapiens) (P07550 whole entry, looked up): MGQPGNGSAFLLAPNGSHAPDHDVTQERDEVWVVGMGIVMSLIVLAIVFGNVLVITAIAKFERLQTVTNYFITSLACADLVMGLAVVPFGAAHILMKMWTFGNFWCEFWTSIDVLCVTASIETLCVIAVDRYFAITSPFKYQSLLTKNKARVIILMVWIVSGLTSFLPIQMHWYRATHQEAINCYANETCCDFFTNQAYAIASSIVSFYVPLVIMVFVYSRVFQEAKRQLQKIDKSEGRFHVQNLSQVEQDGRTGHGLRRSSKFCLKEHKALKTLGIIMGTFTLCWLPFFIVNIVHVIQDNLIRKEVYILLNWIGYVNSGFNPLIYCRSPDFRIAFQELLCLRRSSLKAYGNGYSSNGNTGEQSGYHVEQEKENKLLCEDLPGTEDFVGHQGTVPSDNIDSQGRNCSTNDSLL

Regarding `CCOC(=O)C1=NN(c2ccccc2)C(=O)C1`, the Potency result in [1], in [2], in assay [3], in assay [4], in assay [5] and in assay [6] was “inactive” throughout. Further, the Potency entry in [7], in [8], in assay [9], in [10], in assay [11] and in assay [12] was “inactive” in each case. The Potency entry in assay [13] and in [14] was “inactive” throughout.

For the compound `C/C=C(\C)C(C)=O`, the Potency entry in assay [1], in assay [2], in assay [3], in assay [4], in [5] and in assay [6] was “inactive” each time. The Potency result in assay [7], in assay [8], in [9], in assay [15], in [11] and in assay [12] was “inactive” in each case. Besides, the Potency entry in assay [16], in assay [17] and in assay [14] was “inactive” throughout.

For the compound `CCCCCOC(=O)COc1cc(N2C(=O)C3=C(CCCC3)C2=O)c(F)cc1Cl`, the Potency entry in assay [1], in [3], in assay [4], in assay [5], in assay [6] and in assay [7] was “inactive” each time. Moreover, the Potency result in assay [8], in assay [9], in assay [10], in assay [11], in assay [12] and in assay [13] was “inactive” in each case. Also, the Potency entry in [14] is “inactive”. For the same compound, the Potency in assay [2] was 61.1 µM (active).

As to `FC(F)(Cl)C(F)(Cl)Cl`, the Potency result in assay [1], in [2], in [3], in [4], in [5] and in [6] was “inactive” in each case. Moreover, the Potency entry in assay [7], in assay [8], in [9], in assay [11], in assay [16] and in [18] was “inactive” each time. The Potency entry in [13] and in [14] was “inactive” in each case.

Take `CCCCCCCCCCO[C@@H]1O[C@H](CO)[C@@H](O)[C@H](O)[C@H]1O`: the Potency result in assay [1], in [2], in assay [3], in assay [4], in assay [5] and in [6] was “inactive” throughout. Besides, the Potency result in assay [7], in assay [8], in assay [9], in assay [15], in assay [11] and in assay [12] was “inactive” in each case. Besides, the Potency result in assay [16], in [18], in assay [13] and in assay [14] was “inactive” in each case.

In the case of `CC[C@@]1(c2ccccc2)NC(=O)N(C)C1=O`, the Potency result in assay [1], in [2], in assay [3], in [4], in [5] and in assay [6] was “inactive” each time. Also, the Potency result in assay [7], in [8], in assay [10], in [15], in [11] and in [12] was “inactive” throughout. In addition, the Potency entry in [16], in [18], in assay [17], in assay [13] and in [14] was “inactive” throughout.

For `O=S1(=O)CCCC1`, the Potency result in assay [1], in [2], in [3], in assay [4], in [5] and in assay [6] was “inactive” throughout. Also, the Potency entry in assay [7], in assay [8], in assay [9], in [15], in [11] and in [12] was “inactive” throughout. For the same compound, the Potency result in assay [16], in [18], in assay [17], in assay [13] and in assay [14] was “inactive” each time.
